Measured values: PubChem BioAssay AID1117290 (Broad Institute, 2014)
Measured potencies and affinities stand elsewhere. Values without a mark were called inactive. Active and inactive are the calls of the source.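 The calls were made as follows: active = every replicate test called active, each showing a drop in signal with a fitted potency within twice the top tested dose; inconclusive = tests disagree, or fits are weak, flat midrange or poor; inactive = every test flat, rising or fitted past the limit.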

Assay: lung carcinoma cell viability loss – CellTiter-Glo luminescence, dry powder, set 18, cytotoxicity control, dose response (AID 1117290)
Conditions: A549 viability, CellTiter-Glo ATP luminescence, 72 h; series mostly up to 26 µM; activity change, negative = cytotoxicity: at the top concentration

Compound	activity change, negative = cytotoxicity	outcome
Cn1cnc(S(=O)(=O)Nc2cc(C(F)(F)F)ccc2N2CCCCC2)c1	17.9%	
COc1ccc(C(=O)O)cc1S(=O)(=O)Nc1cc(C(F)(F)F)ccc1N1CCN(C(C)=O)CC1	-10.6%	
O=S(=O)(Nc1cc(C(F)(F)F)ccc1N1CCCCC1)c1ccccc1	-6.73%	
COc1ccc(C(=O)O)cc1S(=O)(=O)Nc1cc(C(F)(F)F)ccc1N1CCOCC1	-18.6%	
O=S(=O)(Nc1cc(C(F)(F)F)ccc1N1CCCCC1)c1ccc(F)cc1	-15.4%	
COc1ccc(C(=O)O)cc1S(=O)(=O)Nc1cc(C(F)(F)F)ccc1N(C)C	-9.63%	
COc1ccc(C(=O)Nc2cc(F)ccc2N2CCCCC2)cc1S(=O)(=O)O	-18.2%	
O=S(=O)(Nc1cc(C(F)(F)F)ccc1N1CCCCC1)c1ccc(Cl)cc1	-14.8%	
CC(=O)N1CCN(C(=O)C2(NC(=O)Nc3ccc(C(C)C)cc3)CCCCC2)CC1	-15.8%	
CC(=O)N1CCN(C(=O)C2(NC(=O)Nc3ccccc3F)CCCCC2)CC1		inactive
